Measurements taken from PubChem BioAssay AID1159580 (chemical genetic matrix, 2015).
Hit rate of the full screen: of about 5,500 compounds, about 2,000 (36%) were called active. About 18% were inconclusive and are not listed. No stated cut-off is given here; in the data, active means normalized growth mostly below about 0.91 (no sharp cut-off); inconclusive means no clear call, values can overlap the other calls; inactive means mostly above about 0.92. Some of the results follow.

Assay: chemical genetic growth profiling, strain panel (AID 1159580);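 further: tested at 20 µM; growth read once vehicle control cultures reached saturation at 30 °C; 1 = growth at the plate median or of vehicle wells; lower values mean less growth of the strain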
Details: S. cerevisiae deletion strains, growth OD

Measured: normalized growth

NC(=O)C(=O)O
inactive: locus YAL013W, strain DEP1, hits give low values 1.01 | locus YAL040C, strain CLN3, hits give low values 1 | locus YCL061C, strain MRC1 (second series), hits give low values 1 | locus YDR150W, strain NUM1, hits give low values 1 | locus YDR363W, strain ESC2, hits give low values 1.02 | locus YER002W, strain NOP16, hits give low values 0.999 | locus YGR078C, strain PAC10, hits give low values 0.994 | locus YMR307W, strain GAS1, hits give low values 1 | locus YNL175C, strain NOP13, hits give low values 1.01 | locus YNL197C, strain WHI3, hits give low values 1 | locus YNL224C, strain SQS1, hits give low values 1.01 | locus YOR083W, strain WHI5 (second series), hits give low values 1.02 | locus YPL055C, strain LGE1, hits give low values 1.01 | locus YPL241C, strain CIN2, hits give low values 0.997
